This note sets out measurements from ChEMBL document CHEMBL3988442, “University of Dundee, Small-Polar-MMV Screening Library” (2021).

For some of these results: Potency and affinity values are given separately.

Holding throughout (set-up): scale not given: direction of the effect not stated beside the values
In experiment [1] the target is Protein translocase subunit SecA (Escherichia coli (strain K12)) (UniProt P10408). The experiment is described as follows: Assay to Identify E. coli SecA ATPase Inhibitors. It counts as functional. The settings on record: 30 µM.
Chain of Protein translocase subunit SecA (Escherichia coli (strain K12)) (P10408 whole entry): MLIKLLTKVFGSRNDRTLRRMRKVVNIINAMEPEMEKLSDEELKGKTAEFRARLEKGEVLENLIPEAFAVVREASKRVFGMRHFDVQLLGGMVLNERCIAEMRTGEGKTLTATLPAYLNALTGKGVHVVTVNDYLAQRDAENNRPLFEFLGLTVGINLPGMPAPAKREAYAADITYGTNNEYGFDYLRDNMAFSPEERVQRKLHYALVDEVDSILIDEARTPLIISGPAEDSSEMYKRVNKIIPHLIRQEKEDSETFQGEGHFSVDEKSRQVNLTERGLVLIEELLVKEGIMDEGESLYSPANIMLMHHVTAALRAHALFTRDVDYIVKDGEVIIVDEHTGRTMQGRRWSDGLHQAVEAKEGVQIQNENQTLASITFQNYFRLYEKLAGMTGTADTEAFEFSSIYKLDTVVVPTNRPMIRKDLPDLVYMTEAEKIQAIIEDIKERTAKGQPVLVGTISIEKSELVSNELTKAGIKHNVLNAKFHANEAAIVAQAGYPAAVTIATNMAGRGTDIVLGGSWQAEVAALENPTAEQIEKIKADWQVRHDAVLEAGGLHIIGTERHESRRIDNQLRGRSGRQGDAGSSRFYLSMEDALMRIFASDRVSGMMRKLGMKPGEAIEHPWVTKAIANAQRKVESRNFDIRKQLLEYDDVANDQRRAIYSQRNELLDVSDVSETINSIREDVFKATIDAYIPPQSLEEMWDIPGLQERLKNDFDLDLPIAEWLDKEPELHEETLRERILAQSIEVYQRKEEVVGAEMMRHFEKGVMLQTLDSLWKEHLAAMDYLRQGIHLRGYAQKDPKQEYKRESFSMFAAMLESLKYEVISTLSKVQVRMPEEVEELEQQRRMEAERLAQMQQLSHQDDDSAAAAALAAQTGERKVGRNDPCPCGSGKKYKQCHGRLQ
The target in experiment [2] is T1, Ubiquitin-activating enzyme e1, putative (Leishmania donovani (strain BPK282A1)) (UniProt E9BSI1).
T1 sequence (whole entry): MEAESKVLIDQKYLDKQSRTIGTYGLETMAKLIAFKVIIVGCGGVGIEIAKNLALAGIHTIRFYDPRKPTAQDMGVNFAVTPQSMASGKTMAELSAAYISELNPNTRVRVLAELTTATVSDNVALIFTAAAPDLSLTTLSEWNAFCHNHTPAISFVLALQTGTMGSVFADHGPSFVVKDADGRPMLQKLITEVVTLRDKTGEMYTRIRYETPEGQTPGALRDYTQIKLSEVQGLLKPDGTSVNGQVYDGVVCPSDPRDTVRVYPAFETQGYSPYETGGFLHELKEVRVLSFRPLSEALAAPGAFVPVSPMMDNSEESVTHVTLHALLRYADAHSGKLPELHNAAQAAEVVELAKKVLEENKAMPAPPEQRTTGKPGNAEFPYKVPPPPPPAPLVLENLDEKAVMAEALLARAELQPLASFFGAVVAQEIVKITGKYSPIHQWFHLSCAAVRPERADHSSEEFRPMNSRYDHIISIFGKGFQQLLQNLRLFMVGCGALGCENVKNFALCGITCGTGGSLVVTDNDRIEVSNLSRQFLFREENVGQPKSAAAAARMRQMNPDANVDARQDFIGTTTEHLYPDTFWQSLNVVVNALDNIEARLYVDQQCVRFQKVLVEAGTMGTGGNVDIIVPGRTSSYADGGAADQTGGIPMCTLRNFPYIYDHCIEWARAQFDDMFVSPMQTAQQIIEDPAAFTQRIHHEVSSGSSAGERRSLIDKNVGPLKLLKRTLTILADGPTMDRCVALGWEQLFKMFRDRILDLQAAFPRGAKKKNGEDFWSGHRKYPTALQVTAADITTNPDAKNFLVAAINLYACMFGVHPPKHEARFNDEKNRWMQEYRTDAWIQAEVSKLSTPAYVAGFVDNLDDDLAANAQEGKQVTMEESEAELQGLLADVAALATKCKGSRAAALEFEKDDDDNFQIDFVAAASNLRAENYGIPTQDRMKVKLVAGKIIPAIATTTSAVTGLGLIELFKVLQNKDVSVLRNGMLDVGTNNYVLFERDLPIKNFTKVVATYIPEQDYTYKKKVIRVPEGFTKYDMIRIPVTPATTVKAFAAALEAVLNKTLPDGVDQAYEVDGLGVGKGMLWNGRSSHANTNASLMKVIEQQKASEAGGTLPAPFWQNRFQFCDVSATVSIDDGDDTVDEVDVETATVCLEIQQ
Kind of experiment: Leishmania donovani Ubiquitin Activating Enzyme (LdE1). The experiment is classed as functional. The settings on record: 30 µM.

Experiment [3] has as its target AMP-activated protein kinase, AMPK (Homo sapiens) (UniProt P54646+O43741+P54619+Q9UGJ0+Q9Y478+Q13131+Q9UGI9). Kind of experiment: AMP-dependent Kinase enzyme assay. An in vitro enzyme assay that detects ADP turnover that is directly proportional to AMPK activity. This uses naive AMPK that is activated during the assay with MK-8722. It counts as functional. As to conditions: 30 µM.

In experiment [4] the target is Sialic acid-binding Ig-like lectin 9 (Homo sapiens) (UniProt Q9Y336). The experiment is described as follows: Hs-Siglec9 ALPHAscreen SOP 20170721. As to conditions: 10 µM.
Chain of Sialic acid-binding Ig-like lectin 9 (Homo sapiens) (Q9Y336 whole entry): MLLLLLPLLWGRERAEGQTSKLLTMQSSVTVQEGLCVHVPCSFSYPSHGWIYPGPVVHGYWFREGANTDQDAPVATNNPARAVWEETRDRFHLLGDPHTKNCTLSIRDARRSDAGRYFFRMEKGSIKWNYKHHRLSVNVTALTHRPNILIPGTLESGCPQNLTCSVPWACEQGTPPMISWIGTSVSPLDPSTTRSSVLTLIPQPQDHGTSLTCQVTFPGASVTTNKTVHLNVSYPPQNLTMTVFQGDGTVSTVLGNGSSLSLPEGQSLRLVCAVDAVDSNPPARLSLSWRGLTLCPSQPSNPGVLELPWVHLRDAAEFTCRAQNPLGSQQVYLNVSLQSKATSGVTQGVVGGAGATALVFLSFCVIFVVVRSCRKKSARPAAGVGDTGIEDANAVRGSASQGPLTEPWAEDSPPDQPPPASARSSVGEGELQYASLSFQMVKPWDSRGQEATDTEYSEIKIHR
The test system of experiment [5] is Trypanosoma cruzi. Kind of experiment: Trypanosoma cruzi phosphomannomutase and mannose-1-phosphate guanylyltransferase assay. The experiment is classed as functional. The settings on record: 10 µM.
In experiment [6] the target is T2, Arginase-2, mitochondrial (Homo sapiens) (UniProt P78540).
T2 sequence (whole entry): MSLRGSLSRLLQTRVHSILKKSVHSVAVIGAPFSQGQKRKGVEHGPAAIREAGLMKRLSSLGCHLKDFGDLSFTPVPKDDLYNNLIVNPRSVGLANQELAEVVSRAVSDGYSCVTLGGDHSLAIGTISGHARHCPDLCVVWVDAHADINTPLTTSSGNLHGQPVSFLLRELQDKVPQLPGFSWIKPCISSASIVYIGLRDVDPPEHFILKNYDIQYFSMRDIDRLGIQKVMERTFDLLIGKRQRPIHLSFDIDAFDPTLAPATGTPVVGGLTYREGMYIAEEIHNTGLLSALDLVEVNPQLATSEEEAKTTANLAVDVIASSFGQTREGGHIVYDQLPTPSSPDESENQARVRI
The experiment is described as follows: in vitro enzyme assay to detect the production of urea directly proportional to the activity of Arginase II. Further: in the data most compounds retested in dose-response had high values. The experiment is classed as functional. As to conditions: 33.3 µM.

For experiment [7], the target named is T3, Proteasome subunit beta (Trypanosoma cruzi) (UniProt O96673).
T3 sequence (whole entry): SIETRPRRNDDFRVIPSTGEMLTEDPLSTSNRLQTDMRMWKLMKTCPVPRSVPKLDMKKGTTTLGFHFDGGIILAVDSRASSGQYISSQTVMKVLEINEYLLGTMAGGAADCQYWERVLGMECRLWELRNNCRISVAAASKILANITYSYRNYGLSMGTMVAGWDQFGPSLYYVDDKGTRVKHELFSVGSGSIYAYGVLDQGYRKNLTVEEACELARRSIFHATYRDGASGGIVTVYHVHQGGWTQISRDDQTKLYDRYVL
Kind of experiment: Trypanosoma cruzi proteasome chymotrypsin-like activity (TcProtChymo) assay. Further: in the data most compounds retested in dose-response had high values. It counts as functional. The settings on record: 9.37 µM.

The species entered for experiment [8] is Homo sapiens. Kind of experiment: To identify inhibition of the IFN signalling (Jak-Stat) pathway via expression of an eGFP reporter gene under the control of an IFN-stimulated response element (ISRE) containing MxA promoter. As to conditions: 30 µM. The experiment is classed as functional.
For experiment [9], the target named is T4, Tyrosyl-tRNA synthetase, putative (Trypanosoma cruzi (strain CL Brener)) (UniProt Q4DSP6).
T4 sequence (whole entry): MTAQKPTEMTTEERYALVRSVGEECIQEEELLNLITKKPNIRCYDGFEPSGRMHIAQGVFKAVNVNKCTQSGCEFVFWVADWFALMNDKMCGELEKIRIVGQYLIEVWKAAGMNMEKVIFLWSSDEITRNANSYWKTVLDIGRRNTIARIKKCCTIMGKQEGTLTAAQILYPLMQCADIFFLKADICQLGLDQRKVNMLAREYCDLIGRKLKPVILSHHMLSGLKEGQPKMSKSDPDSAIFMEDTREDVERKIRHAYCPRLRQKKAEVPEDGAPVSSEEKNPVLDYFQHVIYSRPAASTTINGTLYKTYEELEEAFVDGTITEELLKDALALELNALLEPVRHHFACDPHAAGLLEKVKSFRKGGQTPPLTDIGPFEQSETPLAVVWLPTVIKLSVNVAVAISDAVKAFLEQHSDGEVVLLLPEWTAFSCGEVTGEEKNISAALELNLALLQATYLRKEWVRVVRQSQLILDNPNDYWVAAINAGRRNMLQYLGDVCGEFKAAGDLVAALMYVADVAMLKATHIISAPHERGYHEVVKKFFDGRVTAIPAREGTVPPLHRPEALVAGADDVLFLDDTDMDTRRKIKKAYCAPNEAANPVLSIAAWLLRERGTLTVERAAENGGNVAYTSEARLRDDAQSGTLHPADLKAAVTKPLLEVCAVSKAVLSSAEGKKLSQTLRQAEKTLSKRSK
Kind of experiment: Trypanosoma cruzi tyrosyl tRNA synthetase (TcYRS) _High Tyrosine SOP. Further: in the data most compounds retested in dose-response had high values. The experiment is classed as functional. As to conditions: 30 µM.

For experiment [10], the target named is T4, Tyrosyl-tRNA synthetase, putative (Trypanosoma cruzi (strain CL Brener)). The experiment is described as follows: Trypanosoma cruzi tyrosyl tRNA synthetase (TcYRS) SOP. It counts as functional. The settings on record: 30 µM.
The target in experiment [11] is Chromo domain-containing protein 1 (Saccharomyces cerevisiae (strain ATCC 204508 / S288c) (Baker's yeast)) (UniProt P32657). The experiment is described as follows: ScCHD-1 Enzyme Inhibition Assay. Further: in the data most compounds retested in dose-response had high values. It counts as functional. As to conditions: 30 µM.
Chain of Chromo domain-containing protein 1 (Saccharomyces cerevisiae (strain ATCC 204508 / S288c) (Baker's yeast)) (P32657 whole entry, the tested form may be a part): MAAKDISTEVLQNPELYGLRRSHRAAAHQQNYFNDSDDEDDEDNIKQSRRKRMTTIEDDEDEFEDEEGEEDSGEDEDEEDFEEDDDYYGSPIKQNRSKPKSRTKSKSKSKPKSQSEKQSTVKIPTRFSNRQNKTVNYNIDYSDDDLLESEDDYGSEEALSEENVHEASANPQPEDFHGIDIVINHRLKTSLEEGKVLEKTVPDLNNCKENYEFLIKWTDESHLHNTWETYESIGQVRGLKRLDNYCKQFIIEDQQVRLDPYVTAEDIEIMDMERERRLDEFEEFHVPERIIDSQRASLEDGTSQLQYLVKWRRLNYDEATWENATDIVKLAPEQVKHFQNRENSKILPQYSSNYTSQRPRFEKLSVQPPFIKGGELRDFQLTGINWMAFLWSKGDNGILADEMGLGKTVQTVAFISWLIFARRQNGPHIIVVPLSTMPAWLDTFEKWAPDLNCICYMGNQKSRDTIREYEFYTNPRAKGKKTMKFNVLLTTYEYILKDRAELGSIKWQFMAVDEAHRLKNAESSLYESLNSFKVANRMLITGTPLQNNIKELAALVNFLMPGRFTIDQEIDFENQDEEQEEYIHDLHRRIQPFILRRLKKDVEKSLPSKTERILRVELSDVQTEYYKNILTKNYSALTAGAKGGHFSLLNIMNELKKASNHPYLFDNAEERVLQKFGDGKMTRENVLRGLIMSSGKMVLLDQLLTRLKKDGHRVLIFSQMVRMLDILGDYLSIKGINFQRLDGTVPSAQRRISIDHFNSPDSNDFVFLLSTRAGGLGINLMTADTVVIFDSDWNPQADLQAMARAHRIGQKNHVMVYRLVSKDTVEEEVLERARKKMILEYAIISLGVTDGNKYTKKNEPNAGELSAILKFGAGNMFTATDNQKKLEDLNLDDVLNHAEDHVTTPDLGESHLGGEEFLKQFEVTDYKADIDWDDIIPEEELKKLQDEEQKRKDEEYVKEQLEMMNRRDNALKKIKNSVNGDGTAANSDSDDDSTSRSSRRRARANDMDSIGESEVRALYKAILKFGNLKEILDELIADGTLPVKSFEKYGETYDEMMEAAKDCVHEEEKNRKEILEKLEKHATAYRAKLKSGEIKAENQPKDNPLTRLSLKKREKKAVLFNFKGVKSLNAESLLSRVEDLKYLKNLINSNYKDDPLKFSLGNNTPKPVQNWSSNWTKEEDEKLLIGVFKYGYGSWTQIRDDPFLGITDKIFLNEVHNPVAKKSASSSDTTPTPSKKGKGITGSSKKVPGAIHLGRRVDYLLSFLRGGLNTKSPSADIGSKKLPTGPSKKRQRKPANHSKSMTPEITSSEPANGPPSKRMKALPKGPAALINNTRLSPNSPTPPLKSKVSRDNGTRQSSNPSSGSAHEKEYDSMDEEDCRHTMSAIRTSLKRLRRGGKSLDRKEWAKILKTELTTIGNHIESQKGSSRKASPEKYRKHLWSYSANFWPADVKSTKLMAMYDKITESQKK

For `O=C(NCC(F)(F)F)NC1CCCc2c1cnn2CCO` (stereo unspecified), the Percent Effect in experiment [1] is -4.5%; in [2] it was 16%; in [3] it was -9.15%; in [4], 18.8%; in experiment [5], 5.36%; in [6] it was 12.5%. The Percent Effect in [7] came to 12.4%; in experiment [8], 7.67%; in experiment [9] it was 2.73%; in experiment [10], 16.1%; in [11], 105%.
In the case of `CCOCCCNC(=O)c1cc(C)nc(N2CCCC2)n1`, the Percent Effect in experiment [1] is -10.2%; in [2] it was 12%; in experiment [3], -12.6%; in [4], 7.96%; in [5] it was 4.91%; in experiment [6], -11.1%. The Percent Effect in experiment [7] is 5.36%; in experiment [8], 8.1%; in experiment [9] it was 1.06%; in [10] it was 10.3%; in experiment [11] it was -14%.
Take `Cc1oncc1C(=O)N1CCC2(CC1)CC(c1ccccc1)C(=O)N2C` (stereo unspecified): the Percent Effect in experiment [1] is -3.51%; in experiment [2] it was -16%; in experiment [3] it was -4.85%; in experiment [4], 1.07%; in experiment [5], 3.28%; in experiment [6], -47.1%. For the same compound, the Percent Effect is 7.69% in experiment [7]; -5.26% in experiment [8]; -37.5% in experiment [9]; -62.5% in experiment [10]; -5.13% in experiment [11].
Turning to `Cc1noc2ncc(C(=O)NCC3CCN(C(C)C)C3)cc12` (stereo unspecified), the Percent Effect is -2.65% in experiment [1]; 2.63% in [2]; 2.21% in [3]; 2.67% in experiment [4]; -6.58% in [5]; 4.21% in experiment [6]. Besides, the Percent Effect in [7] is 4.34%; in experiment [8], 4.5%; in experiment [9], -0.49%; in [10] it was 4.88%; in [11] it was 3.24%.
Turning to `CCOc1ccc(N(CC(=O)c2ccccc2)C2=NCCCCC2)cc1`, the Percent Effect in experiment [1] is -1.17%; in experiment [2], -10.5%; in experiment [3], 6.97%; in experiment [4] it was 2.61%; in experiment [5], 3.21%; in [6], -2.37%. The Percent Effect was 8.72% in experiment [7]; -7.49% in [8]; -1.06% in [9]; -10.4% in experiment [10]; 4.46% in experiment [11].
With `O=C(NC1(c2cccc(F)c2)CCOCC1)c1ccccn1`, the Percent Effect in experiment [1] is -5.05%; in [2], 2.6%; in experiment [3] it was -0.416%; in [4] it was 0.357%; in [5], -4.03%; in experiment [6], 2.76%. In addition, the Percent Effect is 0.499% in [7]; 14.4% in [8]; -6.45% in experiment [9]; -6.17% in experiment [10]; 2.74% in experiment [11].
On to `CN(C)c1ccc(CCNC(=O)C2CCC(=O)N(C3CCCC3)C2)cc1` (stereo unspecified), for which the Percent Effect in experiment [1] was -4.96%; in experiment [2], 8%; in experiment [3] it was 1.17%; in experiment [4], 1.11%; in experiment [5], -2.04%; in experiment [6] it was 1.56%. Moreover, the Percent Effect in experiment [7] is 13.1%; in experiment [8], 1.03%; in [9], 2.73%; in experiment [10], 11.1%; in experiment [11], -5.65%.
For the compound `Cc1cnn(CC2CCCN2Cc2cc(=O)n3ccccc3n2)c1` (stereo unspecified), the Percent Effect was -4.27% in [1]; -2.7% in [2]; -0.318% in experiment [3]; -1.03% in experiment [4]; 2.05% in experiment [5]; 2.73% in experiment [6]. The Percent Effect was 16.7% in experiment [7]; -16.2% in experiment [8]; 7.53% in [9]; 8.64% in [10]; -4.06% in experiment [11].
For the compound `O=C(CCNC(=O)C1CCCC1)NCc1cccnc1-n1cncn1`, the Percent Effect is -4.32% in experiment [1]; 15.8% in experiment [2]; -2.4% in experiment [3]; 3.19% in [4]; -1.21% in experiment [5]; -2.88% in experiment [6]. Besides, the Percent Effect was 9.56% in [7]; -0.451% in [8]; 14.3% in [9]; 25.9% in experiment [10]; -0.359% in experiment [11].
As for `COCC1CN(Cc2ccc(C)o2)Cc2ncn(CC3CC3)c21` (stereo unspecified), the Percent Effect in [1] is 0.368%; in experiment [2] it was 5.2%; in experiment [3], -2.46%; in experiment [4] it was 5.95%; in experiment [5], 6.79%; in experiment [6], -6.9%. Moreover, the Percent Effect in [7] is 3.99%; in experiment [8], -10.6%; in experiment [9], 1.07%; in experiment [10] it was 1.24%; in [11], -7.38%.
As for `O=C(CCc1cscn1)N1CCCC(c2ccn[nH]2)C1` (stereo unspecified), the Percent Effect in experiment [1] was -3.73%; in [2], -5.2%; in [3], 4.11%; in [4] it was 6.88%; in [5], -2.62%; in experiment [6] it was 1.07%. The Percent Effect in experiment [7] is 5.91%; in experiment [8], 15.7%; in experiment [9], 2.91%; in experiment [10], 0%; in [11], -3.79%.
